In paper PMC5540273 (PLoS ONE, 2017):

Assays:
Conditions in all cases: concentration: 1 μM, replicates: in singlicate; n = 1
[1] = tested on: TLK1
[2] = tested on: TLK2
[3] = tested on: TNIK
[4] = tested on: TNK1
[5] = tested on: TNK2
[6] = tested on: TNNI3K
[7] = tested on: T1, TRKA
T1 construct: gene NTRK1

[8] = tested on: TRKB
[9] = tested on: T2, TRKC
T2 construct: gene NTRK3

[10] = tested on: TRPM6
[11] = tested on: TSSK1B
[12] = tested on: TSSK3
[13] = tested on: TTK
[14] = tested on: TXK
[15] = tested on: TYK2(JH1domain-catalytic)
[16] = tested on: TYK2(JH2domain-pseudokinase)
[17] = tested on: TYRO3
[18] = tested on: ULK1
[19] = tested on: ULK2
[20] = tested on: ULK3
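Further: KINOMEscan kinase panel screen.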

| Structure (SMILES) | %Inh [1] [%] | %Inh [2] [%] | %Inh [3] [%] | %Inh [4] [%] | %Inh [5] [%] | %Inh [6] [%] | %Inh [7] [%] | %Inh [8] [%] | %Inh [9] [%] | %Inh [10] [%] | %Inh [11] [%] | %Inh [12] [%] | %Inh [13] [%] | %Inh [14] [%] | %Inh [15] [%] | %Inh [16] [%] | %Inh [17] [%] | %Inh [18] [%] | %Inh [19] [%] | %Inh [20] [%] |
| --- | --- | --- | --- | --- | --- | --- | --- | --- | --- | --- | --- | --- | --- | --- | --- | --- | --- | --- | --- | --- |
| Cl.Cl.Cl.N#Cc1ccc(CCNc2nccc(-c3cccc(CN4CCNCC4)c3)n2)cc1 [GSK2137462] | 9 | 3 | 3 | 4 | 5 | 18 | 56 | 0 | 0 | 0 | 0 | 5 | 14 | 2 | 0 | 0 | 23 | 11 | 12 | 2 |
| O=c1cc(N2CCOCC2)nc2n(Cc3ccccc3F)ccn12 [GSK2297428] | 0 | 0 | 0 | 0 | 4 | 0 | 0 | 0 | 0 | 0 | 0 | 13 | 0 | 0 | 0 | 0 | 0 | 0 | 0 | 0 |
| O=c1cc(N2CCOCC2)nc2n(Cc3cccc(Cl)c3Cl)c3ccccc3n12 [GSK2299009] | 2 | 0 | 1 | 6 | 9 | 17 | 18 | 0 | 0 | 36 | 10 | 20 | 8 | 0 | 0 | 0 | 0 | 18 | 0 | 2 |
| COc1cccc(C2=C(Nc3cc(Cl)c(O)c(Cl)c3)C(=O)NC2=O)c1 [SB-390767] | 0 | 0 | 0 | 23 | 26 | 13 | 0 | 0 | 0 | 15 | 0 | 16 | 7 | 15 | 28 | 39 | 29 | 32 | 0 | 13 |
| Fc1ccc(-c2nc[nH]c2-c2ccncc2)cc1 [SB-217360] | 0 | 0 | 51 | 0 | 0 | 0 | 0 | 0 | 4 | 6 | 0 | 0 | 0 | 0 | 2 | 22 | 0 | 20 | 27 | 16 |
| COc1ccc(Nc2nccc(N3CCC(NC(=O)C(C)c4ccc(Cl)cc4)CC3)n2)cc1 (stereo not drawn) [GSK1379812] | 7 | 0 | 0 | 0 | 8 | 2 | 49 | 0 | 0 | 0 | 0 | 53 | 0 | 0 | 0 | 0 | 0 | 0 | 0 | 0 |
| COc1cccc(NC(=O)Nc2ccc(C)c(-c3ccc(C(=O)Nc4ccncc4)cc3)c2)c1 [GSK1398474] | 11 | 0 | 0 | 10 | 16 | 20 | 4 | 0 | 2 | 31 | 0 | 6 | 13 | 0 | 0 | 0 | 0 | 6 | 0 | 0 |
| Cc1c(Cn2c3ccccc3n3c(=O)cc(N4CCOCC4)nc23)cccc1C(F)(F)F [GSK2306394] | 5 | 0 | 0 | 0 | 3 | 0 | 0 | 0 | 0 | 0 | 3 | 0 | 27 | 0 | 26 | 0 | 0 | 21 | 0 | 7 |
| COC(=O)C(Cc1ccccc1)NC(=O)NC1CCN(c2ccnc(Nc3ccc(F)cc3)n2)C1 (stereo not drawn) [GSK1379714] | 10 | 0 | 6 | 0 | 4 | 0 | 98.2 | 23 | 25 | 0 | 0 | 21 | 0 | 0 | 33 | 19 | 0 | 0 | 0 | 0 |
| CN1c2ccc(-c3ccc(C(N)=O)cc3)cc2-c2[nH]ncc2S1(=O)=O | 36 | 0 | 45 | 24 | 0 | 0 | 0 | 0 | 0 | 13 | 0 | 0 | 5 | 0 | 45 | 83 | 0 | 0 | 9 | 6 |
| COc1ccc(CSc2nnc(-c3ccc4c(c3)CCO4)o2)cc1 | 0 | 0 | 0 | 0 | 0 | 0 | 0 | 0 | 0 | 0 | 0 | 0 | 0 | 0 | 0 | 0 | 0 | 0 | 0 | 0 |
| COc1ccc(Nc2nccc(-c3ccc(NC(=O)c4cc5cc(F)ccc5[nH]4)cc3)n2)cc1 [GSK1229496] | 23 | 0 | 0 | 47 | 0 | 0 | 9 | 13 | 0 | 0 | 0 | 22 | 0 | 0 | 23 | 0 | 0 | 0 | 0 | 8 |
| Cn1cncc1-c1cc2c(Nc3ccc(OCc4ccccc4)cc3)ncnc2cn1 [GW281179] | 18 | 0 | 0 | 1 | 20 | 11 | 0 | 37 | 0 | 12 | 18 | 10 | 7 | 21 | 96.8 | 27 | 0 | 0 | 0 | 0 |
| Cc1ccc(NC(=O)Nc2ccc(Cl)cc2)cc1-c1ccc(C(=O)Nc2ccncc2)cc1 [GSK1398472] | 0 | 0 | 0 | 0 | 16 | 25 | 0 | 0 | 9 | 14 | 0 | 11 | 0 | 47 | 62 | 13 | 4 | 8 | 0 | 0 |
| O=C(Nc1n[nH]c2nc(-c3ccco3)c(Br)cc12)C1CCN(Cc2ccccc2)C1.O=C(O)[C@H](O)[C@@H](O)C(=O)O (stereo not drawn) [SB-742034] | 5 | 6 | 17 | 13 | 6 | 0 | 48 | 17 | 0 | 1 | 0 | 0 | 4 | 0 | 5 | 0 | 0 | 5 | 19 | 6 |
| Cc1ccc(NC(=O)Nc2ccccc2F)cc1-c1ccc(C(=O)Nc2ccncc2)cc1 [GSK1398477] | 6 | 0 | 10 | 10 | 34 | 53 | 10 | 0 | 0 | 21 | 3 | 11 | 22 | 8 | 0 | 0 | 9 | 8 | 0 | 0 |
| CC(C)c1ccc(O)cc1Nc1ccnc2ccc(C(F)(F)F)cc12 [GW482059] | 0 | 0 | 0 | 0 | 0 | 71 | 12 | 11 | 37 | 1 | 0 | 3 | 2 | 19 | 23 | 0 | 0 | 20 | 0 | 8 |
| O=C(Nc1n[nH]c2cc(-c3ccsc3)ccc12)C1CC1 [SB-732932] | 0 | 0 | 61 | 0 | 8 | 0 | 87 | 39 | 38 | 0 | 13 | 27 | 35 | 5 | 9 | 0 | 14 | 21 | 6 | 32 |
| Cc1cccc2c(-c3ccncn3)c(-c3ccc(F)cc3)nn12 [GW515532] | 6 | 0 | 8 | 0 | 0 | 0 | 2 | 0 | 7 | 0 | 16 | 0 | 14 | 12 | 30 | 24 | 0 | 19 | 0 | 10 |
| COC(=O)c1cccc(NC(=O)NC2CCN(c3ccnc(Nc4ccc(F)cc4)n3)C2)c1 (stereo not drawn) [GSK1379725] | 0 | 0 | 0 | 0 | 17 | 2 | 9 | 58 | 82 | 0 | 0 | 3 | 0 | 0 | 0 | 23 | 0 | 15 | 0 | 12 |
| Nc1nccc(-c2c(-c3ccc(F)cc3)ncn2C2CCN(Cc3ccccc3)CC2)n1 [SB-219980] | 0 | 0 | 96.5 | 35 | 10 | 0 | 0 | 0 | 0 | 0 | 0 | 0 | 0 | 0 | 7 | 49 | 15 | 31 | 0 | 22 |
